Measurements: PubChem BioAssay AID1159580 (chemical genetic matrix, 2015)
The campaign covered roughly 5,500 compounds. About 2,000 (36%) were called active. Not shown: some 18% with an inconclusive outcome. No stated cut-off is given here; in the data, active means normalized growth mostly below about 0.91 (no sharp cut-off); inconclusive means no clear call, values can overlap the other calls; inactive means mostly above about 0.92. This is one part of the list.

Experiment: chemical genetic growth profiling, strain panel (AID 1159580);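 further: tested at 20 µM; growth read once vehicle control cultures reached saturation at 30 °C; 1 = growth at the plate median or of vehicle wells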
Settings: growth OD

Measured: normalized growth

COC(=O)C[C@H]1C(C)(C)[C@@H](OC(C)=O)[C@@H]2CC3=C4CC(=O)O[C@@H](c5ccoc5)[C@]4(C)CCC3[C@@]1(C)C2=O (some centres not stated)
inactive: S. cerevisiae deletion strains, locus YJR066W, strain TOR1, stronger effect = lower value 0.954 | S. cerevisiae deletion strains, locus YJR075W, strain HOC1, stronger effect = lower value 0.997 | S. cerevisiae deletion strains, locus YKL009W, strain mrt4, stronger effect = lower value 0.986 | S. cerevisiae deletion strains, locus YKL068W, stronger effect = lower value 1 | S. cerevisiae deletion strains, locus YKL085W, strain MDH1 (second series), stronger effect = lower value 0.993 | S. cerevisiae deletion strains, locus YKL085W, strain MDH1, stronger effect = lower value 0.993 | S. cerevisiae deletion strains, locus YKL160W, strain elf1, stronger effect = lower value 1.02 | S. cerevisiae deletion strains, locus YKR001C, strain vps1, stronger effect = lower value 1.01 | S. cerevisiae deletion strains, locus YKR026C, strain gcn3, stronger effect = lower value 0.992 | S. cerevisiae deletion strains, locus YKR091W, strain srl3, stronger effect = lower value 0.996 | S. cerevisiae deletion strains, locus YLL001W, strain dnm1, stronger effect = lower value 0.949 | S. cerevisiae deletion strains, locus YLL026W, stronger effect = lower value 0.998 | S. cerevisiae deletion strains, locus YLL041C, strain sdh2, stronger effect = lower value 0.997 | S. cerevisiae deletion strains, locus YLR027C, strain aat2, stronger effect = lower value 0.998 | S. cerevisiae deletion strains, locus YLR039C, strain RIC1, stronger effect = lower value 0.993 | S. cerevisiae deletion strains, locus YLR058C, strain SHM2, stronger effect = lower value 1 | S. cerevisiae deletion strains, locus YLR102C, strain apc9, stronger effect = lower value 1.01 | S. cerevisiae deletion strains, locus YLR113W, strain HOG1, stronger effect = lower value 1.03 | S. cerevisiae deletion strains, locus YLR221C, strain rsa3, stronger effect = lower value 0.961 | S. cerevisiae deletion strains, locus YLR258W, strain gsy2, stronger effect = lower value 1.01 | S. cerevisiae deletion strains, locus YLR262C, strain YPT6 (second series), stronger effect = lower value 1.02 | S. cerevisiae deletion strains, locus YLR268W, strain sec22, stronger effect = lower value 0.993 | S. cerevisiae deletion strains, locus YLR320W, strain mms22, stronger effect = lower value 0.978 | S. cerevisiae deletion strains, locus YLR330W, strain CHS5, stronger effect = lower value 1 | S. cerevisiae deletion strains, locus YLR342W, strain FKS1 (second series), stronger effect = lower value 1.02 | S. cerevisiae deletion strains, locus YLR342W, strain FKS1, stronger effect = lower value 1.02 | S. cerevisiae deletion strains, locus YLR357W, strain rsc2, stronger effect = lower value 1.01 | S. cerevisiae deletion strains, locus YLR370C, strain arc18, stronger effect = lower value 0.986 | S. cerevisiae deletion strains, locus YLR371W, strain rom2, stronger effect = lower value 0.983 | S. cerevisiae deletion strains, locus YLR384C, strain iki3, stronger effect = lower value 0.985 | S. cerevisiae deletion strains, locus YLR418C, strain cdc73, stronger effect = lower value 1.04 | S. cerevisiae deletion strains, locus YML016C, strain PPZ1, stronger effect = lower value 0.992 | S. cerevisiae deletion strains, locus YML032C, strain rad52, stronger effect = lower value 0.974 | S. cerevisiae deletion strains, locus YML120C, strain ndi1, stronger effect = lower value 1.01 | S. cerevisiae deletion strains, locus YML124C, strain tub3, stronger effect = lower value 1.01 | S. cerevisiae deletion strains, locus YMR058W, strain fet3, stronger effect = lower value 0.993 | S. cerevisiae deletion strains, locus YMR078C, strain ctf18, stronger effect = lower value 1.01 | S. cerevisiae deletion strains, locus YMR125W, strain sto1, stronger effect = lower value 1.01 | S. cerevisiae deletion strains, locus YMR129W, stronger effect = lower value 0.988 | S. cerevisiae deletion strains, locus YMR205C, strain PFK2, stronger effect = lower value 1.02 | S. cerevisiae deletion strains, locus YMR223W, strain ubp8, stronger effect = lower value 0.998 | S. cerevisiae deletion strains, locus YMR231W, strain pep5, stronger effect = lower value 0.998 | S. cerevisiae deletion strains, locus YMR263W, strain SAP30, stronger effect = lower value 1.01 | S. cerevisiae deletion strains, locus YMR307W, strain GAS1, stronger effect = lower value 0.927 | S. cerevisiae deletion strains, locus YNL067W, strain RPL9B, stronger effect = lower value 1.01 | S. cerevisiae deletion strains, locus YNL071W, strain lat1, stronger effect = lower value 1 | S. cerevisiae deletion strains, locus YNL128W, strain TEP1, stronger effect = lower value 0.99 | S. cerevisiae deletion strains, locus YNL153C, strain GIM3, stronger effect = lower value 1.02 | S. cerevisiae deletion strains, locus YNL183C, strain NPR1, stronger effect = lower value 0.958 | S. cerevisiae deletion strains, locus YNL209W, strain ssb2, stronger effect = lower value 1 | S. cerevisiae deletion strains, locus YNL233W, strain BNI4, stronger effect = lower value 1.01 | S. cerevisiae deletion strains, locus YNL248C, strain rpa49, stronger effect = lower value 0.961 | S. cerevisiae deletion strains, locus YNL250W, strain rad50, stronger effect = lower value 1 | S. cerevisiae deletion strains, locus YNL271C, strain bni1, stronger effect = lower value 0.982 | S. cerevisiae deletion strains, locus YNL298W, strain CLA4, stronger effect = lower value 1.01 | S. cerevisiae deletion strains, locus YNL307C, strain MCK1, stronger effect = lower value 1.01 | S. cerevisiae deletion strains, locus YNL322C, strain KRE1 (second series), stronger effect = lower value 1.01 | S. cerevisiae deletion strains, locus YNR049C, strain mso1, stronger effect = lower value 0.994 | S. cerevisiae deletion strains, locus YNR052C, strain pop2, stronger effect = lower value 1.01 | S. cerevisiae deletion strains, locus YOL012C, strain htz1 1.31 | S. cerevisiae deletion strains, locus YOL147C, strain pex11, stronger effect = lower value 0.999 | S. cerevisiae deletion strains, locus YOR001W, strain rrp6, stronger effect = lower value 0.939 | S. cerevisiae deletion strains, locus YOR061W, strain CKA2, stronger effect = lower value 0.995 | S. cerevisiae deletion strains, locus YOR069W, strain VPS5, stronger effect = lower value 1 | S. cerevisiae deletion strains, locus YOR070C, strain gyp1, stronger effect = lower value 0.991 | S. cerevisiae deletion strains, locus YOR080W, strain dia2, stronger effect = lower value 0.987 | S. cerevisiae deletion strains, locus YOR083W, strain WHI5, stronger effect = lower value 1.02 | S. cerevisiae deletion strains, locus YOR106W, strain vam3, stronger effect = lower value 1.02 | S. cerevisiae deletion strains, locus YOR136W, strain idh2, stronger effect = lower value 0.987 | S. cerevisiae deletion strains, locus YOR144C, strain elg1, stronger effect = lower value 0.998 | S. cerevisiae deletion strains, locus YOR184W, strain ser1, stronger effect = lower value 0.987 | S. cerevisiae deletion strains, locus YOR231W, strain MKK1, stronger effect = lower value 0.988 | S. cerevisiae deletion strains, locus YOR265W, strain rbl2, stronger effect = lower value 1 | S. cerevisiae deletion strains, locus YOR270C, strain vph1, stronger effect = lower value 0.888 | S. cerevisiae deletion strains, locus YOR290C, strain snf2, stronger effect = lower value 1.03 | S. cerevisiae deletion strains, locus YOR316C, strain cot1, stronger effect = lower value 1.01 | S. cerevisiae deletion strains, locus YPL051W, strain arl3, stronger effect = lower value 1 | S. cerevisiae deletion strains, locus YPL078C, strain atp4, stronger effect = lower value 1.01 | S. cerevisiae deletion strains, locus YPL106C, strain sse1, stronger effect = lower value 1.04 | S. cerevisiae deletion strains, locus YPL240C, strain hsp82, stronger effect = lower value 1 | S. cerevisiae deletion strains, locus YPL256C, strain CLN2, stronger effect = lower value 0.983 | S. cerevisiae deletion strains, locus YPR119W, strain clb2, stronger effect = lower value 0.996 | S. cerevisiae deletion strains, locus YPR141C, strain kar3, stronger effect = lower value 1 | S. cerevisiae deletion strains, locus YPR163C, strain tif3, stronger effect = lower value 1 | S. cerevisiae deletion strains, locus YPR167C, strain met16, stronger effect = lower value 0.995 | S. cerevisiae deletion strains, strain wtn01, stronger effect = lower value 0.978 | S. cerevisiae strains, strain wild type, stronger effect = lower value 0.997
